Only some compounds are listed: those with a hit (about 6.3% of all), similar ones and a draw of the others.
Fluor 339 460: intrinsic fluorescence of library compounds, ex339/em460 – biochemical, MLSMR library, data from DPM-DC assay, artefact control, profiling panel; compound autofluorescence, ex339/em460 nm, NADH buffer; active compounds read high; 1 = no-compound wells, NADH background; fluorescence fold increase at 10 µM; 65,000 tested, 5.5% active; AID 709;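 active = at 10 µM, mean starting fluorescence two-fold or more over control wells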;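 also: signal is the first read of a kinetic run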
Spn DPM-DC inh: S. pneumoniae DPM-DC inhibition | purified DPM-DC, PK/LDH coupled NADH fluorescence | calls only at 10 µM | 65,000 tested, 0.49% active | AID 556;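 active = the 320 compounds with the highest percent inhibition in the single-dose primary screen, excluding strongly autofluorescent ones, cut at about 32% in these data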;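 also: kinetic rate of NADH fluorescence loss reporting ADP formed by the decarboxylase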
NADH coupling: inhibition of NAD/NADH coupling enzymes, library profiling; coupled PK/LDH NADH assays, four targets; 65,000 tested, 0.02% active; IC50, µM (highest dose often 10 µM);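 active = single-dose screening hits from any of four coupled enzyme assays that gave an IC50 when retested across doses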;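 also: the DPM-DC format reads NADH fluorescence rather than 340 nm absorbance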
Spn PMK inh: inhibitors of Streptococcus pneumoniae phosphomevalonate kinase | purified PMK, PK/LDH-coupled NADH absorbance 340 nm | inhibition, % at 10 µM | 65,000 tested, 0.49% active | AID 539;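 active = top-ranked compounds by inhibition in the single 10 µM screen, taking a fixed number of the strongest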
MK inhibit: blocks S. pneumoniae mevalonate kinase; purified MK, PK/LDH-coupled NADH absorbance 340 nm; inhibition, % at 10 µM; 65,000 tested, 0.48% active;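 active = ranked among the strongest by inhibition in the single 10 µM screen, a fixed top-ranked set picked for dose follow-up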
A340 absorber: compounds absorbing at 340 nm; compound absorbance at 340 nm, fold over control; 65,000 tested, under 10 active; fold change at 10 µM;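 active = at 10 µM dose, initial 340 nm absorbance at least 2 fold that of control wells; inactive = change under 2 fold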;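 also: initial absorbance extrapolated from kinetic A340 decline of NADH oxidation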
Numbers stand for hits; . = inactive; / = no result shown; + = active, no number.

SMILES	Fluor 339 460	Spn DPM-DC inh	NADH coupling	Spn PMK inh	MK inhibit	A340 absorber
O=c1oc2cc(OCc3nn[nH]n3)ccc2c2c1CCCC2	3.8	/	.	.	.	.
Cn1c(=O)c2c(SCc3cccnc3)nc(C3CC3)nc2n(C)c1=O	.	.	.	.	.	.
Cc1cc(NCCOCCO)n2ncc(-c3ccc(Cl)cc3)c2n1	2.56	.	.	.	.	.
Cc1cc(NC(=O)c2cc(-c3cccs3)nc3ccccc23)no1	2	/	.	.	.	.
CCCc1cc(=O)[nH]c(SCC(=O)Nc2cc3c(cc2C(C)=O)OCO3)n1	2.1	.	.	.	.	.
CCOc1ccc2[nH]c(=O)c(CN(Cc3ccc(F)cc3)C(=O)N3CCCC3)cc2c1	2.8	.	.	.	.	.
Cc1cc(Oc2ccccc2)nc2ccc(O)cc12	2.1	/	.	.	.	.
Cc1ccc(-c2oc3ncnc(N)c3c2-c2ccc(C)cc2)cc1	3.49	/	.	.	.	.
COC(=O)c1ccc(COc2ccc3c(C)c(C)c(=O)oc3c2)o1	2.2	/	.	.	.	.
O=c1c2ccc(-c3nnc4n3-c3ccccc3SC4)cc2nc2n1CCCCC2	.	.	.	.	.	.
O=C(c1ccc(F)cc1)N1CCC(N2CCCCCC2)CC1	.	+	.	.	78	.
CCOC(=O)c1[nH]c(COC(=O)C2CC(=O)N(Cc3ccccc3)C2)c(C(=O)OCC)c1C (configuration not stated)	.	.	.	.	.	.
Cc1cc(C(=O)Nc2sc3c(c2C#N)CCC(C)C3)cs1 (configuration not stated)	2	.	.	.	.	.
COC(=O)C1=C(N)Oc2cc(C)n(CCN3CCOCC3)c(=O)c2C1c1cccnc1 (configuration not stated)	.	.	.	.	.	.
COc1ccc(N2CC(O)=C(c3nc4ccccc4s3)C2=N)c(OC)c1	.	.	.	.	.	.
O=c1c2cc(N3CCOCC3)ccc2[nH]c(=S)n1Cc1ccco1	3.5	.	.	.	.	.
COc1ccc(CNc2oc(C)nc2C#N)cc1	.	.	.	.	.	.
COc1ccc(-c2nnc(-c3cccnc3)o2)cc1OC	.	.	.	.	.	.
CCC(C)[C@H](NC(=O)NCC1CCCO1)C(=O)OC (some centres not stated)	.	.	.	.	.	.
c1ccc2c(c1)sc1nnnn12	.	.	.	.	.	.
CCOC(=O)c1c(C)oc2ccc(NS(=O)(=O)c3ccc4c5c(cccc35)C(=O)N4)cc12	.	.	.	.	.	.
OCCN(CCO)c1ncnc2c1sc1nc(N3CCOCC3)c3c(c12)CCCC3	.	.	.	.	.	.
CCN(CC)CCCN1C(=O)C(=O)/C(=C(/O)c2cnn(-c3ccccc3)c2C)C1c1ccncc1 (configuration not stated)	.	.	.	.	.	.
O=C(Nc1cccc2ccccc12)OC1C=CS(=O)(=O)C1 (configuration not stated)	.	.	.	.	.	.
Cc1cc(C)c(S(=O)(=O)NCc2cn3c(C)csc3n2)cc1C	.	+	.	.	.	.
SMILES	Fluor 339 460	Spn DPM-DC inh	NADH coupling	Spn PMK inh	MK inhibit	A340 absorber
C=CCNC(=O)c1c(N)n(-c2cccc(S(N)(=O)=O)c2)c2nc3ccccc3nc12	2.1	/	.	.	.	.
Cc1cc(C)c2c(N)c(C(=O)Nc3nccs3)sc2n1	2.1	/	.	.	.	.
NC(=O)c1ccccc1NS(=O)(=O)Cc1ccccc1	2.1	/	.	.	.	.
CCCn1c(=NC(=O)c2ccncc2)c(C(=O)OCC)cc2c(=O)n3cccc(C)c3nc21	.	.	.	.	.	.
Cc1ccc2[nH]c3c(NCc4ccco4)ncnc3c2c1	3.8	/	.	.	.	.
CCOC(=O)c1cc(NC(=O)c2c(C)noc2C)cc(C(=O)OCC)c1	.	.	.	.	.	.
C=CCn1c(N)c(C(=O)OC(C)(C)C)c2nc3ccccc3nc21	2.5	/	.	.	.	.
CC(C)(C)NC(=O)CSc1nnc(-c2ccccn2)n1-c1ccccc1	.	.	.	28.0	.	.
COc1ccc(NC(=O)Cn2nnc(-c3ccccc3NC(=O)c3cccs3)n2)cc1	3.5	/	.	.	.	.
c1coc(-c2nnc(-c3ccc4c(c3)OCO4)o2)c1	2.2	/	.	.	.	.
CC1CCC(NC(=O)CN2C(=O)C3CCCN3c3ncc(Cl)cc32)CC1 (configuration not stated)	2.3	.	.	.	.	.
CCCCN(C(=O)NC(=O)Nc1ccccc1OC)S(C)(=O)=O	.	.	.	.	.	.
CC(OC(=O)c1ccccc1NCc1ccco1)C(=O)Nc1ncc(Cl)cc1Cl (configuration not stated)	2.2	/	.	.	.	.
C/C(CC(O)c1ccc2ccccc2n1)=N/O (configuration not stated)	.	.	.	.	.	.
CCOC(=O)C(CC)Sc1nc2c(cnn2-c2ccccc2)c(=O)[nH]1 (configuration not stated)	.	.	.	.	.	.
CCOC(=O)C1CCN(C(=O)c2ccc(OCC)c(OCC)c2)CC1	.	.	.	.	.	.

Compound activity from PubChem.
